# Structures can show the parent of a compound that is named as a salt. ± gives the standard deviation of the averaged measurements.
# Tests used:
# [1] = tested on: Saccharomyces cerevisiae BY4741 SeMeCo community; experiment: mean cell size (pixel area) (pixels); higher = larger cells; details: 10 µM; 24 h; SM minimal medium
# Method in brief: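 Mean cell pixel area per well was determined by automated confocal microscopy with Harmony analysis of paraformaldehyde-fixed cells. The cells, a Saccharomyces cerevisiae BY4741 community of four plasmids that each complement one auxotrophy and carry a fluorescent marker, were incubated for 24 h with drug at a final 10 µM in SM medium in 384-well plates. Numbers are averaged over 3 replicates. Same SeMeCo high-content imaging drug screen: Selleck FDA-approved drugs at 10 µM, 24 h in SM medium, 384-well plates, 3 replicates.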
# [2] = tested on: Saccharomyces cerevisiae BY4741 SeMeCo community; experiment: z-score of subpopulation abundance vs DMSO median, subpopulation auxotrophic for M; higher = larger share of this subpopulation than in DMSO controls; details: 10 µM; 24 h; SM minimal medium; subpopulation (auxotrophy): M
# Method in brief: (§1)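 Cells of a Saccharomyces cerevisiae BY4741 community, carrying four plasmids that each restored one auxotrophy and encoded a distinct fluorescent protein, were pre-grown overnight to OD600 1.0 and diluted to 0.3. A 70 µl volume was added to 384-well plates acoustically predosed with library drugs (10 µM final) and grown 24 h in minimal SM medium. After paraformaldehyde fixation, automated confocal microscopy was used, with single-auxotroph fluorescent strains for thresholds and autofluorescence correction. The abundance of each subpopulation was scored as a z-score against the vehicle-well median.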
# [3] = tested on: Saccharomyces cerevisiae BY4741 SeMeCo community; experiment: z-score of subpopulation abundance vs DMSO median, subpopulation auxotrophic for L; higher = larger share of this subpopulation than in DMSO controls; details: 10 µM; 24 h; SM minimal medium; subpopulation (auxotrophy): L
# Method in brief: as §1
# [4] = tested on: Saccharomyces cerevisiae BY4741 SeMeCo community; experiment: z-score of subpopulation abundance vs DMSO median, subpopulation auxotrophic for U; higher = larger share of this subpopulation than in DMSO controls; details: 10 µM; 24 h; SM minimal medium; subpopulation (auxotrophy): U
# Method in brief: as §1
# [5] = tested on: Saccharomyces cerevisiae BY4741 SeMeCo community; experiment: z-score of subpopulation abundance vs DMSO median, subpopulation auxotrophic for LU; higher = larger share of this subpopulation than in DMSO controls; details: 10 µM; 24 h; SM minimal medium; subpopulation (auxotrophy): LU
# Method in brief: as §1
# [6] = tested on: Saccharomyces cerevisiae BY4741 SeMeCo community; experiment: z-score of subpopulation abundance vs DMSO median, subpopulation auxotrophic for LM; higher = larger share of this subpopulation than in DMSO controls; details: 10 µM; 24 h; SM minimal medium; subpopulation (auxotrophy): LM
# Method in brief: as §1
# [7] = tested on: Saccharomyces cerevisiae BY4741 SeMeCo community; experiment: z-score of subpopulation abundance vs DMSO median, subpopulation auxotrophic for HM; higher = larger share of this subpopulation than in DMSO controls; details: 10 µM; 24 h; SM minimal medium; subpopulation (auxotrophy): HM
# Method in brief: as §1
# [8] = tested on: Saccharomyces cerevisiae BY4741 SeMeCo community; experiment: z-score of subpopulation abundance vs DMSO median, subpopulation auxotrophic for HU; higher = larger share of this subpopulation than in DMSO controls; details: 10 µM; 24 h; SM minimal medium; subpopulation (auxotrophy): HU
# Method in brief: as §1
# [9] = tested on: Saccharomyces cerevisiae BY4741 SeMeCo community; experiment: z-score of subpopulation abundance vs DMSO median, subpopulation auxotrophic for UM; higher = larger share of this subpopulation than in DMSO controls; details: 10 µM; 24 h; SM minimal medium; subpopulation (auxotrophy): UM
# Method in brief: as §1
# [10] = tested on: Saccharomyces cerevisiae BY4741 SeMeCo community; experiment: z-score of subpopulation abundance vs DMSO median, subpopulation auxotrophic for HL; higher = larger share of this subpopulation than in DMSO controls; details: 10 µM; 24 h; SM minimal medium; subpopulation (auxotrophy): HL
# Method in brief: as §1
# [11] = tested on: Saccharomyces cerevisiae BY4741 SeMeCo community; experiment: z-score of subpopulation abundance vs DMSO median, subpopulation auxotrophic for HLU; higher = larger share of this subpopulation than in DMSO controls; details: 10 µM; 24 h; SM minimal medium; subpopulation (auxotrophy): HLU
# Method in brief: as §1
# [12] = tested on: Saccharomyces cerevisiae BY4741 SeMeCo community; experiment: z-score of subpopulation abundance vs DMSO median, subpopulation auxotrophic for HLM; higher = larger share of this subpopulation than in DMSO controls; details: 10 µM; 24 h; SM minimal medium; subpopulation (auxotrophy): HLM
# Method in brief: as §1
# [13] = tested on: Saccharomyces cerevisiae BY4741 SeMeCo community; experiment: z-score of subpopulation abundance vs DMSO median, subpopulation auxotrophic for HUM; higher = larger share of this subpopulation than in DMSO controls; details: 10 µM; 24 h; SM minimal medium; subpopulation (auxotrophy): HUM
# Method in brief: as §1
# [14] = tested on: Saccharomyces cerevisiae BY4741 SeMeCo community; experiment: z-score of subpopulation abundance vs DMSO median, subpopulation auxotrophic for LUM; higher = larger share of this subpopulation than in DMSO controls; details: 10 µM; 24 h; SM minimal medium; subpopulation (auxotrophy): LUM
# Method in brief: as §1
# [15] = tested on: Saccharomyces cerevisiae BY4741 SeMeCo community; experiment: z-score of prototroph abundance vs DMSO median; higher = larger share of this subpopulation than in DMSO controls; details: 10 µM; 24 h; SM minimal medium; subpopulation (auxotrophy): Prototroph
# Method in brief: as §1
# [16] = tested on: Saccharomyces cerevisiae BY4741 SeMeCo community; experiment: z-score of subpopulation abundance vs DMSO median, subpopulation auxotrophic for HLUM; higher = larger share of this subpopulation than in DMSO controls; details: 10 µM; 24 h; SM minimal medium; subpopulation (auxotrophy): HLUM
# Method in brief: as §1
# [17] = tested on: Saccharomyces cerevisiae BY4741 SeMeCo community; experiment: z-score of subpopulation abundance vs DMSO median, subpopulation auxotrophic for H; higher = larger share of this subpopulation than in DMSO controls; details: 10 µM; 24 h; SM minimal medium; subpopulation (auxotrophy): H
# Method in brief: as §1
Structure (SMILES),mean cell size [1],z-score of subpopulation abundance [2],z-score of subpopulation abundance [3],z-score of subpopulation abundance [4],z-score of subpopulation abundance [5],z-score of subpopulation abundance [6],z-score of subpopulation abundance [7],z-score of subpopulation abundance [8],z-score of subpopulation abundance [9],z-score of subpopulation abundance [10],z-score of subpopulation abundance [11],z-score of subpopulation abundance [12],z-score of subpopulation abundance [13],z-score of subpopulation abundance [14],z-score of prototroph abundance [15],z-score of subpopulation abundance [16],z-score of subpopulation abundance [17]
Cc1cc(C)nc(NS(=O)(=O)c2ccc(N)cc2)n1 [Sulfamethazine Sodium Salt],12.28 ± 0.095,-1.42,0.3,-0.43,-0.11,-0.63,-0.79,0.05,-0.8,-0.24,-0.28,-0.15,-0.93,-0.01,,,
CC[C@@H]1/C=C(\C)C[C@H](C)C[C@H](OC)[C@H]2O[C@@](O)(C(=O)C(=O)N3CCCC[C@H]3C(=O)O[C@H](/C(C)=C/[C@@H]3CC[C@@H](O)[C@H](OC)C3)[C@H](C)[C@@H](O)CC1=O)[C@H](C)C[C@@H]2OC [Ascomycin (FK520)],11.8 ± 0.18,1.34,0.1,-0.06,-0.23,1.39,,1.75,0.63,2.56,2.5,1.57,2.57,2.23,-1.94,2.95,
CO/N=C1\C[C@]2(C[C@@H]3C[C@@H](C/C=C(\C)C[C@@H](C)/C=C/C=C4\CO[C@@H]5[C@H](O)C(C)=C[C@@H](C(=O)O3)[C@]45O)O2)O[C@H](/C(C)=C/C(C)C)[C@H]1C [Moxidectin],12.4 ± 0.18,-0.74,0.29,0.66,0.03,0.55,1.1,2.12,0.37,1.14,1.24,1.14,1.33,0.37,-0.99,,1.63
C[C@@H](O)[C@H]1C(=O)N2C(C(=O)O)=C(S[C@@H]3CN[C@H](C(=O)N(C)C)C3)[C@H](C)[C@H]12 [Meropenem Trihydrate],12.6 ± 0.27,0.89,0.38,-0.82,0.63,0.14,1.13,-0.59,-0.82,,0.91,0.4,-0.48,-0.3,,,
C#C[C@]1(O)CC[C@H]2[C@@H]3CCc4cc(OC)ccc4[C@H]3CC[C@@]21C [Mestranol],12.4 ± 0.25,-1.19,0.33,-0.41,-0.19,-0.14,-0.5,-0.49,-0.68,-0.16,-0.61,-0.48,-0.58,-0.31,0.82,,-0.4
Nc1ccc(C(=O)O)c(O)c1 [4-Aminosalicylic acid],12 ± 0.19,1.33,0.78,,-3.37,0.62,0.06,-3.39,-2.19,0.08,-0.27,-0.9,-1.3,,2.23,,-0.01
O=C(O)Cc1ccccc1Nc1c(Cl)cccc1Cl [Diclofenac acid],12.5 ± 0.047,0.23,0.08,-0.61,-0.18,0,,-1.1,,-0.51,0.15,0,-1.34,-0.28,1.03,-0.07,-1.45
Nc1ccc(S(=O)(=O)Nc2ncccn2)cc1 [Sulfadiazine],12.34 ± 0.084,-0.51,0.86,-0.28,0.22,-0.04,,-0.2,,-0.65,0.31,0,-0.05,0.42,0.05,1.03,-0.65
Clc1ccc(C(Cn2ccnc2)OCc2ccc(Sc3ccccc3)cc2)c(Cl)c1 (stereo not given) [Fenticonazole Nitrate],10.7 ± 0.2,-13.8,4.64,4.22,4.88,,-6.61,28.7,-3.35,62.4,14.8,30.4,4.77,,-13.4,109,25
CC[C@H]1OC(=O)C[C@@H](O)[C@H](C)[C@@H](O[C@@H]2O[C@H](C)[C@@H](O)[C@H](N(C)C)[C@H]2O)[C@@H](CCN2C[C@H](C)C[C@H](C)C2)C[C@@H](C)C(=O)/C=C/C(C)=C/[C@@H]1CO[C@@H]1O[C@H](C)[C@@H](O)[C@@H](OC)[C@H]1OC [Tilmicosin],12.4 ± 0.17,-0.16,0.75,0.52,1.26,0.46,,1.52,0.65,1.91,0.58,0.13,0.75,1.68,-1.13,,0.98
Cc1cc(NS(=O)(=O)c2ccc(N)cc2)nc(C)n1 [sulfaisodimidine],12.1 ± 0.25,0.59,0.19,0.36,0.99,0.12,,,0.16,-0.94,0.38,-0.45,-0.19,,-0.51,0.48,-1.29
CNCc1cc(-c2ccccc2F)n(S(=O)(=O)c2cccnc2)c1 [Vonoprazan Fumarate (TAK-438)],12.3 ± 0.26,0.45,-1.45,0.84,-0.72,,-0.52,-0.16,-0.09,-1.38,-0.64,-0.4,-0.68,-0.32,0,-0.37,-0.55
OCCN(CCO)c1nc(N2CCCCC2)c2nc(N(CCO)CCO)nc(N3CCCCC3)c2n1 [Dipyridamole],12.5 ± 0.14,5.88,4.21,,-7.03,10.9,,-7.22,-8.15,,-3.69,11.4,-6.13,-4.38,1.3,-1.34,3.18
C[C@](N)(Cc1ccc(O)c(O)c1)C(=O)O [Methyldopa],12.3 ± 0.034,-1.02,-0.9,-0.29,-0.35,-0.77,,,,-0.91,-0.36,-0.36,-0.27,-1.19,0.97,-0.4,

# — the supplement of paper PMC8975748
